According to PubChem BioAssay (NCATS):
Records with an inconclusive call do not appear. Where a call stands in place of a potency, no number is given. Activity calls are given as the source filed them. Unless noted, calls follow the shape of the dose curve; as a rule, active = well fitted curve in the direction sought with a large enough effect; inconclusive = small, poorly fitted or top-dose-only effect, or another doubt; inactive = no such curve, though single readings can be large; an effect the other way counts as inactive or inconclusive.

How the values were obtained:
[1] = Nrf2 qHTS screen for inhibitors: Validation (AID 493153; active = well fitted inhibition curve with a large enough effect in the main read-out, with a control signal flat, not every such curve was filed as active); settings: Potency: luciferase luminescence; viability change: measured here: cytotoxicity max response
How it was run: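 A549 cells carrying an ARE-driven firefly luciferase reporter, in 5% FBS OPTI-MEM, were treated with compounds in concentration-response for 18-24 h at 37°C. Viability was read by CellTiter-Fluor fluorescence, then Nrf2 activity by luciferase luminescence.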

[2] = qHTS for Inhibitors of Cell Surface uPA Generation: Validation Assay (AID 493164);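 also: RAW 264.7 macrophage cells exposed to compound for 18 h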
How it was run: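 RAW 264.7, 4000 cells/well, o/n plating; cpd 7-pt 1:5 dilution 2.45 nM–38.3 uM final; 18 h, 37 C/5% CO2; ATP-Lite, 5 s luminescence exposure.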

[3] = biological target: Galactokinase (Homo sapiens) (UniProt P51570); test: qHTS Validation Assay for Inhibitors of Human Galactokinase (GALK) (AID 493189)
How it was run: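 Luminescence from leftover ATP (Kinase-Glo Plus, 10 min) served as read-out after a 1 h room-temperature reaction of 5 nM GALK, 100 uM galactose and 35 uM ATP at pH8.0.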

[4] = biological target: Peptidyl-prolyl cis-trans isomerase NIMA-interacting 1 (Homo sapiens) (UniProt Q13526); test: qHTS Validation Assay to Find Inhibitors of Pin1 (AID 504536; active = well fitted inhibition curve with a large enough effect in the polarisation, with a control signal flat, not every such curve was filed as active; the % refers to the polarisation)
How it was run: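 Fluorescence polarization competition: compounds (titration) displace HiFluor-488-labeled Pin1-1b peptide from Pin1 (0.3 uM final) in pH 7.5 HEPES buffer with DTT, 10 min at room temperature; %Activity normalized to no-enzyme wells, curves fitted.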

[5] = biological target: Phosphoglycerate kinase, glycosomal (Trypanosoma brucei brucei) (UniProt P07378); test: qHTS Validation Assay to Find Inhibitors of Phosphoglycerate Kinase (AID 504547); also: potency is read from the fitted curve at half-maximal effect
How it was run: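 Inhibition of the enzyme is judged by a Kinase-Glo Plus luminescent signal following a one-hour incubation at room temperature. Because 1,3-BPG is unstable, it is made in situ by GAPDH at 100nM final; no-PGK wells define the baseline.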

[6] = biological target: phosphoglycerate mutase (Leishmania major) (UniProt Q4Q090); test: qHTS Validation Assay to Find Inhibitors of Phosphoglycerate Mutase (AID 504548); settings: Potency: inhibition qHTS; also: series mostly up to about 58 µM
How it was run: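 Lm PGAM at 1.25 nM final with substrate in 100 mM TEA pH 7.6, 5 mM MgCl2, 0.01% Tween-20; 45 min at room temperature. Kinase-GloPlus added, 10 min, end-point luminescence read.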

[7] = qHTS for Inhibitors of ATXN expression: Validation of Cytotoxic Assay (AID 588349); also: potency is read from the fitted curve at half-maximal effect
How it was run: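 HEK293 cells were dosed with titrated compounds for 72 hr at 37 degrees C. Viability was read by CellTiter Glo luminescence, with intracellular ATP as the marker of cell survival.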

[8] = biological target: Ubiquitin carboxyl-terminal hydrolase 1 (Homo sapiens) (UniProt O94782); test: Inhibitors of USP1/UAF1: Pilot qHTS (AID 504865); also: nearly all actives have a fitted effect of over 35% in size; also: potency is read from the fitted curve at half-maximal effect
How it was run: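 1nM USP1/UAF1 + cpd, 15 min RT; start w/ Ub-Rho 150nM final; kinetic FL 480/540 nm, 6 reads q60 s. Buffer 50mM HEPES pH 7.8, 0.5mM EDTA, 1mM TCEP, 0.01% Tween-20, 0.1 mg/ml BSA.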

[9] = qHTS for Inhibitors of ATXN expression: Validation (AID 588378); also: nearly all actives have a fitted effect of over 75% in size; also: potency is read from the fitted curve at half-maximal effect
How it was run: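 Cells: HEK293-ATXN2-FFLuc, phenol-red free DMEM, 2 h attachment. Compound pin-transfer, 24 h, 37 degrees C, 5% CO2. CellTiter-Fluor 30 min, Ex405/Em525; Bright-Glo 5 min, luminescence 2 s exposure.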

[10] = biological target: DNA dC->dU-editing enzyme APOBEC-3G (Homo sapiens) (UniProt Q9HC16); test: qHTS for inhibitors of Vif-A3G interactions: Validation (AID 588379)
How it was run: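 HeLa cells stably expressing Vif and A3G-eYFP, 700 cells/well, incubated overnight at 37 deg C, then exposed to compound overnight at 37 deg C. Inhibition of Vif-mediated degradation read as increased yellow fluorescence (Ex 488/Em 500-530) by laser-scanning cytometry.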

[11] = biological target: Androgen receptor (Homo sapiens) (UniProt P10275); test: qHTS assay for small molecule agonists of androgen receptor signaling (AID 588515; active = well fitted curve in the direction sought with a large enough effect in the signal ratio, with a control signal flat; the % refers to the signal ratio); settings: AR-UAS-bla HEK293, beta-lactamase ratio, agonist 16 h; stronger effect = higher value
How it was run: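 EC50 and efficacy came from Hill fits of titrations (up to 92 uM) normalized to 30 nM R1881 as 100% and DMSO as 0%. Compound exposure was 16 h at 37 C on AR-UAS-bla HEK293 cells, with a 405/460/530 nm CCF4 fluorescence read.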

[12] = biological target: Glucocorticoid receptor (Homo sapiens) (UniProt P04150); test: qHTS assay for small molecule agonists of glucocorticoid receptor signaling (AID 588532; active = well fitted curve in the direction sought with a large enough effect in the signal ratio, with a control signal flat; the % refers to the signal ratio); settings: HeLa MMTV-bla, beta-lactamase ratio, agonist, 18 h; stronger effect = higher value; percent of dexamethasone control, DMSO zero
How it was run: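 Using MMTV-bla HeLa cells in medium with 1% stripped FBS and 25 mM HEPES, compounds were titrated and incubated overnight-length (18 h). Beta-lactamase cleavage of CCF4 was quantified by dual-emission fluorescence.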

[13] = Validation screen for small molecules that induce DNA re-replication in SW480 colon adenocarcinoma cells (AID 504364)
How it was run: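 SW480 cells seeded at 250 per well were exposed to compound or DMSO for 48 hr at 37 C, 5% CO2, then stained with Hoechst for 40 min. DNA content per nucleus was imaged (405 nm ex, 500-530 nm em).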

Galactokinase (Homo sapiens), sequence (P51570 whole entry, looked up): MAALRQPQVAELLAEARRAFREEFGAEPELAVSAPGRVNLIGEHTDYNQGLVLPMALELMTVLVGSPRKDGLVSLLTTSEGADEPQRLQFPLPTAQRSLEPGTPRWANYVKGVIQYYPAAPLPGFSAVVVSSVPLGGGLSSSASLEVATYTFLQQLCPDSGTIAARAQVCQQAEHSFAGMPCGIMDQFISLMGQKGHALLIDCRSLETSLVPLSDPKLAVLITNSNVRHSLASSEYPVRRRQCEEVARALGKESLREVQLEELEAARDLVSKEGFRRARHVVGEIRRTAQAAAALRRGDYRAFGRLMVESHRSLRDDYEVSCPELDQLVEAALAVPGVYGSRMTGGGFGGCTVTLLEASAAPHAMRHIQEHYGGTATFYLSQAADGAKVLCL
Phosphoglycerate kinase, glycosomal (Trypanosoma brucei brucei), sequence (P07378 whole entry, looked up): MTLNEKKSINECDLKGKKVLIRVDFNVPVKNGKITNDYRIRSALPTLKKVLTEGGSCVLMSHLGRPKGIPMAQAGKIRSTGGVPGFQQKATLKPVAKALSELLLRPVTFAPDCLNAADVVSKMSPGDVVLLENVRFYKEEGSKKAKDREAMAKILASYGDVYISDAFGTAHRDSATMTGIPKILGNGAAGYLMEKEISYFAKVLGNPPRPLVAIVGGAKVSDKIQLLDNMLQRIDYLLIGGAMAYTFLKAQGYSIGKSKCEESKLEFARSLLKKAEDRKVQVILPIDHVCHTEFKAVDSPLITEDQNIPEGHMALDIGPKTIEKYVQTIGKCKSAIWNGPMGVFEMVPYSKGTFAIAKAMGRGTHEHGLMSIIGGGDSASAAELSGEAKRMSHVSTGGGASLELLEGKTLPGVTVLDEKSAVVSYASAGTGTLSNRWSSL
Ubiquitin carboxyl-terminal hydrolase 1 (Homo sapiens), sequence (O94782 whole entry, looked up): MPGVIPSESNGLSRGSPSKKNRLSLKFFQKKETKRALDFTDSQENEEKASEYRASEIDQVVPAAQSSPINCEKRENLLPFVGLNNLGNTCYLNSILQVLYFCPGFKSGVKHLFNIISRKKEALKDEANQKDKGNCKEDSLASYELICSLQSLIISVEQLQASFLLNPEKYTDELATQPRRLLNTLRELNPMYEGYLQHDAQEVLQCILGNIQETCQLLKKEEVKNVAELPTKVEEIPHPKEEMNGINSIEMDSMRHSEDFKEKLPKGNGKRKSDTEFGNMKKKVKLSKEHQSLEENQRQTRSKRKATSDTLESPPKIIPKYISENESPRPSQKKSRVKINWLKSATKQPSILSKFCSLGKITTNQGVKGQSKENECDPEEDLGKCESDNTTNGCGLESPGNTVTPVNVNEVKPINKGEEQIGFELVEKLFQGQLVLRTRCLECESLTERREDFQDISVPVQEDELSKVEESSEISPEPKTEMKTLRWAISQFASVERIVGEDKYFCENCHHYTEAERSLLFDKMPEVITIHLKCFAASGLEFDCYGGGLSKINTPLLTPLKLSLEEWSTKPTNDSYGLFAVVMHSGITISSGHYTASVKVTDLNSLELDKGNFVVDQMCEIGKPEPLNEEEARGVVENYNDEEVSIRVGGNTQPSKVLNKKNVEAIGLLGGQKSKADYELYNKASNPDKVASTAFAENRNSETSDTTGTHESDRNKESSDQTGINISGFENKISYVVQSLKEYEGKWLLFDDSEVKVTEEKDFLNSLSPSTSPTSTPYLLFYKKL
phosphoglycerate mutase (Leishmania major), sequence (Q4Q090 1-553): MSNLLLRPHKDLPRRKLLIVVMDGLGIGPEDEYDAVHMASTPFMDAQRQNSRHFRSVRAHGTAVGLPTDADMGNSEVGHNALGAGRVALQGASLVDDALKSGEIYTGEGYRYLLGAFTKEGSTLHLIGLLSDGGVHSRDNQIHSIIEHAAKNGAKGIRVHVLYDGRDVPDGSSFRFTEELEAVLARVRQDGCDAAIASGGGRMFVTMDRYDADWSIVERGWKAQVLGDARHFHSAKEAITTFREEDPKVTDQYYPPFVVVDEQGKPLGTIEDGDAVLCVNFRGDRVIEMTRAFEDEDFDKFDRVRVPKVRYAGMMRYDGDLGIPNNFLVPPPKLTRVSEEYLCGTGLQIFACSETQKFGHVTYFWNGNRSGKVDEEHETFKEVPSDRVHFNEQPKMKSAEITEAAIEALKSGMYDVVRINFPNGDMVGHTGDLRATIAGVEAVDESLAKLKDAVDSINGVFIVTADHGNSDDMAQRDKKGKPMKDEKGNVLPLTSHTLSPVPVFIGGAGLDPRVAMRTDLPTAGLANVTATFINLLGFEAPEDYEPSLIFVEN
Peptidyl-prolyl cis-trans isomerase NIMA-interacting 1 (Homo sapiens), sequence (Q13526 whole entry, looked up): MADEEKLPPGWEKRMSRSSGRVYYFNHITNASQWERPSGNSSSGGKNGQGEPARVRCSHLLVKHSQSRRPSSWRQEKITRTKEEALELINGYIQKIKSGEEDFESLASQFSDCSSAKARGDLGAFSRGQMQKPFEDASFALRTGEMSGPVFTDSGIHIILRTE
DNA dC->dU-editing enzyme APOBEC-3G (Homo sapiens), sequence (Q9HC16 whole entry, looked up): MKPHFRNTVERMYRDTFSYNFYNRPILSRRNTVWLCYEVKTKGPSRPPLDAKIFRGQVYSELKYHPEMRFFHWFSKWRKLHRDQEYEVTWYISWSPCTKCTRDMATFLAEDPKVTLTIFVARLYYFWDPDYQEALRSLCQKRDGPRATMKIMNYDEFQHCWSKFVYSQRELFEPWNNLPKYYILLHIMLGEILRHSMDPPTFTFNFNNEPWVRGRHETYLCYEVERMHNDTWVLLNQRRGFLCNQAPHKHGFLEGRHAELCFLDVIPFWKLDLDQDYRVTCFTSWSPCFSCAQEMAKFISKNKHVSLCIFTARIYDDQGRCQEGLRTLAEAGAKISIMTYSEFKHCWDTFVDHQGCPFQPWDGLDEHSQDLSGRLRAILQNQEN
Glucocorticoid receptor (Homo sapiens), sequence (P04150 whole entry, looked up): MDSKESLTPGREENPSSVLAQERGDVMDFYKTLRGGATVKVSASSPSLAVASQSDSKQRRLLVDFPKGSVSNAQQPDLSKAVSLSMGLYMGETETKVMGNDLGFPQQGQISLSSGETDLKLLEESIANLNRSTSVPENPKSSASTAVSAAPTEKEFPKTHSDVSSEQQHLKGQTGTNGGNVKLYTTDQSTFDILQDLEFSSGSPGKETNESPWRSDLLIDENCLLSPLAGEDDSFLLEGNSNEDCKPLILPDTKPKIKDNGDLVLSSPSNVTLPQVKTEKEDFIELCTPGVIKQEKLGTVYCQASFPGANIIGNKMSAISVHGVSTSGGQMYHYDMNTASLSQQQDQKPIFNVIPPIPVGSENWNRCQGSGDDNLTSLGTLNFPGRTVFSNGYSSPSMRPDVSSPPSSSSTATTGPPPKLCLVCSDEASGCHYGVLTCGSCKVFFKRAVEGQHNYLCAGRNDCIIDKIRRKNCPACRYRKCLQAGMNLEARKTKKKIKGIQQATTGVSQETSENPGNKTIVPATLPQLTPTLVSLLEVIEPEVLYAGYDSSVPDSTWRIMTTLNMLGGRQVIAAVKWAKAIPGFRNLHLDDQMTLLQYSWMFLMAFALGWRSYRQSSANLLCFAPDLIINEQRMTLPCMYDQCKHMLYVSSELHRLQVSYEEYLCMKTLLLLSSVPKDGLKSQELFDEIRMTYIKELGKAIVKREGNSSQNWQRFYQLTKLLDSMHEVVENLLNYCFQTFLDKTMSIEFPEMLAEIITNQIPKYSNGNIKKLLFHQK
Androgen receptor (Homo sapiens), sequence (P10275 whole entry, looked up): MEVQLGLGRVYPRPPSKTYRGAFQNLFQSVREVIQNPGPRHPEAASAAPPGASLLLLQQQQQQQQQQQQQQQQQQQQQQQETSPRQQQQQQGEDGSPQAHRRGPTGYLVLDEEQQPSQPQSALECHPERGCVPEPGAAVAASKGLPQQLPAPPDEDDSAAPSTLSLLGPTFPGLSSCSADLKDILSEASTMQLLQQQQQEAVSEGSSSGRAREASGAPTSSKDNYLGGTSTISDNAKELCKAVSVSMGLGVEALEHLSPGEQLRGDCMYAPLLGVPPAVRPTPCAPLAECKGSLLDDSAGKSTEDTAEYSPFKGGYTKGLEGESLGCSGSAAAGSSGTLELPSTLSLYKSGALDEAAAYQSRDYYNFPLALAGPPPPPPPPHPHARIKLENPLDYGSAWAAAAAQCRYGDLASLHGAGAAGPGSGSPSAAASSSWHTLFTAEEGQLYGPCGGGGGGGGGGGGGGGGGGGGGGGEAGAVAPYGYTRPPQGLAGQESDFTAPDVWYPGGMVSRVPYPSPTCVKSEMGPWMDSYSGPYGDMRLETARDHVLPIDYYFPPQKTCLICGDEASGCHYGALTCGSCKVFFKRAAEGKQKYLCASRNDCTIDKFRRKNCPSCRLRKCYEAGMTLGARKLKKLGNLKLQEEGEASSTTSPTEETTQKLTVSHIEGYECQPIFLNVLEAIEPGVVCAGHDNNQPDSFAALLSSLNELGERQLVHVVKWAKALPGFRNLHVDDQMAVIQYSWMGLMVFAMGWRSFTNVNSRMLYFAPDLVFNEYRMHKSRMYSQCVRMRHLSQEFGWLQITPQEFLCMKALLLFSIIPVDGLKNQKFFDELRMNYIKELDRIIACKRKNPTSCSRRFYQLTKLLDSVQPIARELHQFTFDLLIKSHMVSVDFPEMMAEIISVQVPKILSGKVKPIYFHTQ

O=C(O)Cc1ccc(O)c(O)c1
Potency [1]: inactive | viability change [1]: 9.81% | outcome [2]: inactive | Potency [3]: inactive | Potency [4]: inactive | Potency [5]: inactive | Potency [6]: inactive | Potency [7]: inactive

CC(=O)NNC(=O)N1Cc2ccccc2Oc2ccc(Cl)cc21
Potency [1]: inactive | viability change [1]: -4.76% | outcome [2]: inactive | Potency [3]: inactive | Potency [4]: inactive | Potency [5]: inactive | Potency [8]: inactive | Potency [7]: inactive | Potency [9]: inactive | Potency [10]: inactive

O=C(O)c1ccccc1Nc1ccccc1
Potency [1]: inactive | viability change [1]: 10.9% | outcome [2]: inactive | Potency [3]: inactive | Potency [4]: inactive | Potency [5]: inactive | Potency [6]: inactive | Potency [7]: inactive | Potency [9]: inactive

NC(=Nc1ccccc1)NC(=O)c1nc(Cl)c(N)nc1N
Potency [1]: inactive | viability change [1]: -16.8% | outcome [2]: inactive | Potency [3]: inactive | Potency [4]: inactive | Potency [5]: inactive | Potency [6]: inactive | Potency [8]: inactive | Potency [9]: inactive

Nc1ncnc2c1nc(Sc1ccc(Cl)cc1)n2[C@H]1OC2COP(=O)(O)O[C@@H]2C1O (stereo partly drawn)
Potency [1]: inactive | viability change [1]: 3.2% | outcome [2]: inactive | Potency [4]: inactive | Potency [5]: inactive | Potency [6]: inactive | Potency [8]: inactive | Potency [7]: inactive | Potency [9]: inactive

CC(N)(Cc1ccc(O)cc1)C(=O)O (stereo not drawn)
Potency [1]: inactive | viability change [1]: 11.6% | outcome [2]: inactive | Potency [3]: inactive | Potency [5]: inactive | Potency [6]: inactive | Potency [8]: inactive | Potency [7]: inactive | Potency [9]: inactive

CC[C@@H]1Cc2cc(O)ccc2C2=C1c1ccc(O)cc1C[C@H]2CC
Potency [1]: inactive | viability change [1]: 1.92% | outcome [2]: inactive | Potency [3]: inactive | Potency [4]: inactive | Potency [5]: inactive | Potency [6]: inactive | Potency [8]: inactive | Potency [7]: 22.4 µM (active) | Potency [9]: 15.8 µM (active) | activation [11]: -13.9% (inactive) | activation [12]: -4.83% (inactive)

CCCCCC[C@@H]([C@@H](C)O)n1cnc2c(N)ncnc21
Potency [1]: inactive | viability change [1]: 0.22% | outcome [2]: inactive | Potency [3]: inactive | Potency [5]: inactive | Potency [6]: inactive | Potency [8]: inactive | Potency [7]: inactive | Potency [9]: inactive | Potency [10]: inactive

Oc1ccc(/C=C/c2ccc(/C=C/c3ccc(O)cc3)c(Br)c2)cc1
Potency [1]: inactive | viability change [1]: 2.12% | outcome [2]: inactive | Potency [4]: inactive | Potency [5]: inactive | Potency [6]: inactive | Potency [8]: inactive

Nc1nc2c(cnn2CCc2ccccc2)c2nc(-c3ccco3)nn12
Potency [1]: inactive | viability change [1]: -1.96% | outcome [2]: inactive | Potency [4]: inactive | Potency [5]: inactive | Potency [6]: inactive | Potency [8]: inactive | Potency [7]: inactive

N#C/C(=C\c1ccc(O)c(O)c1)C(=O)NCCc1ccccc1
Potency [1]: inactive | viability change [1]: -10.3% | outcome [2]: inactive | Potency [3]: inactive | Potency [8]: inactive | Potency [9]: inactive

Cc1cc(Cn2cnc3c2C[C@@H](C(=O)O)N(C(=O)C(c2ccccc2)c2ccccc2)C3)ccc1N
Potency [1]: inactive | viability change [1]: 6.54% | outcome [2]: inactive | Potency [4]: inactive | Potency [5]: inactive | Potency [6]: inactive | Potency [8]: inactive | Potency [7]: inactive

C=CC[C@H](N)C(=O)O
Potency [1]: inactive | viability change [1]: -2.69% | outcome [2]: inactive | Potency [3]: inactive | Potency [4]: inactive | Potency [5]: inactive | Potency [6]: inactive | Potency [7]: inactive | Potency [9]: inactive

CCCCCCCCCCC/C=C\C(C)(C)/C=C\CCCC(=O)O
Potency [1]: inactive | viability change [1]: 3.47% | outcome [2]: inactive | Potency [3]: inactive | Potency [5]: inactive | Potency [6]: inactive | Potency [8]: 28.2 µM (active) | Potency [7]: inactive

C=CCN1CCc2c(cc(O)c(O)c2Br)[C@@H](c2ccccc2)C1
Potency [1]: inactive | viability change [1]: -6.77% | outcome [2]: inactive | Potency [3]: inactive | Potency [4]: inactive | Potency [5]: inactive | Potency [6]: inactive | Potency [7]: inactive

CC(N)(Cc1ccc(O)c(O)c1)C(=O)O (stereo not drawn)
Potency [1]: inactive | viability change [1]: -0.588% | outcome [2]: inactive | Potency [3]: inactive | Potency [4]: inactive | Potency [8]: inactive | Potency [9]: inactive

Cn1c(=O)c2[nH]c(-c3ccc(S(=O)(=O)O)cc3)nc2n(C)c1=O
Potency [1]: inactive | viability change [1]: -2.21% | outcome [2]: inactive | Potency [3]: inactive | Potency [4]: inactive | Potency [6]: inactive | Potency [7]: inactive | Potency [9]: inactive

CC(=O)O[C@H]1Cc2ccccc2N(C(N)=O)c2ccccc21
Potency [1]: inactive | viability change [1]: -3.02% | outcome [2]: inactive | Potency [4]: inactive | Potency [5]: inactive | Potency [6]: inactive | Potency [8]: inactive | Potency [7]: inactive | Potency [9]: inactive

COc1cc(/C=C(\C#N)C(=O)c2ccc(O)c(O)c2)cc(I)c1O
Potency [1]: inactive | viability change [1]: -22% | outcome [2]: inactive | Potency [13]: inactive | Potency [5]: 2.13 µM (active) | Potency [6]: inactive | Potency [8]: 50.1 µM (active)

CC(C)(C)NCC(O)COc1cccc2[nH]c(=O)[nH]c12 (stereo not drawn)
Potency [1]: inactive | viability change [1]: -1.12% | outcome [2]: inactive | Potency [3]: inactive | Potency [4]: inactive | Potency [5]: inactive | Potency [8]: inactive | Potency [7]: inactive | Potency [9]: inactive

S=C(S)N1CCCC1
Potency [1]: inactive | viability change [1]: -3.57% | outcome [2]: inactive | Potency [3]: inactive | Potency [4]: inactive | Potency [5]: inactive | Potency [6]: inactive | Potency [7]: inactive | Potency [9]: inactive

CN(C)C(=O)/N=N/C(=O)N(C)C
Potency [1]: inactive | viability change [1]: 1.53% | outcome [2]: inactive | Potency [3]: inactive | Potency [4]: inactive | Potency [5]: inactive | Potency [8]: inactive | Potency [7]: inactive

COC(=O)C1=C(C)NC(C)=C([N+](=O)[O-])C1c1ccccc1C(F)(F)F (stereo not drawn)
Potency [1]: inactive | viability change [1]: -10.2% | outcome [2]: inactive | Potency [3]: inactive | Potency [4]: inactive | Potency [5]: inactive | Potency [6]: inactive | Potency [7]: inactive | Potency [9]: inactive

CC(=O)SC1CC2=CC(=O)CC[C@]2(C)C2CC[C@@]3(C)C(CC[C@@]34CCC(=O)O4)C12 (stereo partly drawn)
Potency [1]: inactive | viability change [1]: -9.73% | outcome [2]: inactive | Potency [4]: inactive | Potency [6]: inactive | Potency [8]: inactive | Potency [7]: inactive

CCCCCCCCCCCCCCC[C@H](O)[C@H](N)CO
Potency [1]: inactive | viability change [1]: 2.23% | Potency [3]: inactive | Potency [13]: inactive | Potency [4]: inactive | Potency [5]: inactive | Potency [6]: inactive | Potency [8]: 79.4 µM (active) | Potency [7]: inactive | Potency [9]: inactive
